According to PubChem BioAssay (NCATS):
Inconclusive results are not listed. Active and inactive are the calls of the source. Unless noted, calls come from the whole dose curve; as a rule, active = well fitted curve in the direction sought with a large enough effect; inconclusive = small, poorly fitted or top-dose-only effect, or another doubt; inactive = no such curve, though single readings can be large; an effect the other way counts as inactive or inconclusive.

What was measured:
[1] = S16 Schwann cell PMP22 intronic element firefly luciferase assay (AID 624032); details: S16 rat Schwann cells, PMP22 element FLuc, 24 h; series mostly up to 57.5 µM; note: nearly all actives have a fitted effect of over 30% in size; note: potency is the fitted concentration of half-maximal effect
Outline: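 Luciferase reporter of PMP22 intronic-element expression in stably transfected S16 rat Schwann cells, read by ONE-Glo luminescence after 24 h compound exposure at 37 C. Activity scaled between DMSO (0%) and positive-control PTC124; concentration-effect curves quality-classified.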

7G8 = test: qHTS profiling for inhibitors of Plasmodium falciparum proliferation (AID 504749); note: nearly all actives have a fitted effect of over 60% in size; note: potency is the fitted concentration of half-maximal effect; details: P. falciparum in erythrocytes, SYBR Green DNA, 72 h; series mostly up to 28.7 µM
Outline: (§1)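 Infected RBCs, 0.3% parasitemia/2.5% Hct final; cpd 72 h, 37 C, 5% CO2; lysis buffer with saponin/triton/SYBR Green I, o/n RT dark; FI 485/535; norm. to artemisinin (0.29 uM) and DMSO.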

DIV17 = test: as above; details: P. falciparum in erythrocytes, SYBR Green DNA, 72 h; series mostly up to 28.7 µM
Outline: as §1

PC26 = test: as above; details: P. falciparum in erythrocytes, SYBR Green DNA, 72 h; series mostly up to 28.7 µM
Outline: as §1

[2] = Inducers of the Endoplasmic Reticulum Stress Response (ERSR) in human glioma: Validation (AID 504836); details: human glioma cells, ER stress response reporter; series mostly up to 38.3 µM; note: 0% is about no effect
Outline: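 ERSR induction read as luciferase luminescence (Bright-Glo, 10 min at room temperature) in stably transfected human U87-MG glioma cells exposed to compounds for 16 h, using GRP78 as sensor.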

TAB109 = test: qHTS profiling for inhibitors of Plasmodium falciparum proliferation (AID 504749); note: nearly all actives have a fitted effect of over 60% in size; note: potency is the fitted concentration of half-maximal effect; details: P. falciparum in erythrocytes, SYBR Green DNA, 72 h; series mostly up to 28.7 µM
Outline: as §1

[3] = target: Cytochrome P450 3A4 (Homo sapiens) (UniProt P08684); test: qHTS Assay for Inhibitors and Substrates of Cytochrome P450 3A4 (AID 884); details: recombinant CYP3A4, Luciferin-PPXE luminescence; series mostly up to 57.1 µM; note: % is set by controls: 0 for no effect and ±100 for the full control effect; nearly all actives have a fitted effect of over 50% in size
Outline: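 20 nM human CYP3A4 with 25 uM Luciferin-PPXE (at KM) in 200 mM KPO4, preincubated 10 min with compound; NADPH regeneration started a 60 min RT reaction. Luciferin detected by luminescence, normalized to 57 uM ketoconazole as full inhibition.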

[4] = Confirmation and Secondary Assay for Modulators of Hemoglobin Beta Chain Splicing at IVS2 654 locus (AID 910); details: HeLa EGFP-654 splicing reporter, GFP fluorescence, 48 h; series mostly up to 46.1 µM;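 note: HeLa cells stably carrying EGFP split by mutant beta-globin IVS2-654 intron; per-well total GFP intensity by laser scanning cytometry after 2-day treatment; % of control where 0% means no effect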
Outline: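 Readout: per-well total peak green fluorescence (488 nm ex, 500–520 nm em) from objects 5–250 µm, reflecting correct splicing of an EGFP-654 reporter. Compounds were applied for 2 days at 37 °C to overnight-plated HeLa EGFP-654 cells; controls were DMSO and 500 nM IVS2-654 PNA.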

[5] = Confirmation and Secondary Assay for Modulators of Hemoglobin Beta Chain Splicing at IVS2 705 locus (AID 930); details: HeLa EGFP-705 splicing reporter, GFP fluorescence, 48 h; series mostly up to 46.1 µM;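 note: HeLa cells stably expressing the EGFP-705 splicing reporter; GFP fluorescence per well restored by corrected splicing of the IVS2-705 intron in EGFP; % of control where 0% means no effect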
Outline: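 Secondary splice-site specificity test uses HeLa expressing CMV-driven EGFP interrupted by IVS2-705; cells were treated 2 days at 37C with 500 nM antisense PNA as positive control.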

[6] = target: Peroxisome proliferator-activated receptor delta (Homo sapiens) (UniProt Q03181); test: qHTS assay for small molecule agonists of peroxisome proliferator-activated receptor delta signaling (AID 588534; calls by dose curve;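 note: 0% = DMSO basal wells and 100% = positive control agonist at 10 µM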); details: HEK293T PPARdelta-UAS-bla, beta-lactamase ratio, 18 h; series mostly up to 76.7 µM
Outline: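 Cells carrying a PPAR-delta beta-lactamase reporter were treated with compounds for 18 h at 37 °C in agonist mode. CCF4 fluorescence was read after 2 h; EC50 and efficacy from Hill fits.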

[7] = target: Vitamin D3 receptor (Homo sapiens) (UniProt P11473); test: qHTS assay for small molecule antagonists of vitamin D receptor signaling (AID 588541; calls by dose curve;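 note: receptor activated by calcitriol during compound treatment; % is set by controls: 0 for no effect and ±100 for the full control effect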); details: HEK293T VDR-UAS-bla, beta-lactamase ratio, antagonist mode; series mostly up to 76.7 µM
Outline: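 Antagonist-mode beta-lactamase reporter assay: HEK293T VDR-UAS-bla cells were exposed to titrated compound alongside 1-alpha,25-dihydroxyvitamin D3 at 3 nM final for 16 h. Values were normalized to the 50 nM agonist control and DMSO basal, with IC50 and efficacy from Hill equation fits.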

[8] = target: Vitamin D3 receptor (Homo sapiens) (UniProt P11473); test: qHTS assay for small molecule agonists of vitamin D receptor signaling (AID 588543; calls by dose curve;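 note: 0% = DMSO basal and 100% = reference agonist control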); details: HEK293T VDR-UAS-bla, beta-lactamase ratio, 16 h; series mostly up to 76.8 µM
Outline: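 β-lactamase reporter, VDR-UAS-bla HEK293T, agonist mode. Cells plated 5 h at 37 °C, compound titration 16 h at 37 °C, CCF4 dye 2 h RT, ratio 460/530 nm. Hill fit → EC50, efficacy vs 50 nM 1α,25-(OH)2D3.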

[9] = target: Thyroid hormone receptor beta (Homo sapiens) (UniProt P10828); test: qHTS assay for small molecule agonists of thyroid hormone receptor beta signaling (AID 588545; calls by dose curve;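 note: 0% = DMSO only and 100% = 10 nM T3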); details: TR-UAS-bla GripTite HEK 293, beta-lactamase ratio, agonist mode, 18 h; series mostly up to 76.7 µM
Outline: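 Beta-lactamase reporter activity under TR response element control is measured in HEK 293 cells after 18 hrs compound exposure. Signal is ratiometric CCF4 fluorescence, 460/530 nm.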

[10] = qHTS assay for small molecule antagonists of retinoid X receptor alpha signaling (AID 588546; active = well fitted inhibition curve with a large enough effect in the signal ratio, with a control signal flat, not every such curve was filed as active; the % refers to the signal ratio;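 note: cells stimulated with 9-cis-retinoic acid as agonist; % is set by controls: 0 for no effect and ±100 for the full control effect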); details: HEK293T RXRa-UAS-bla, beta-lactamase ratio, antagonist mode; measured here: W530 green channel, cytotoxicity proxy
Outline: (§2)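 Beta-lactamase reporter inhibition, read as CCF4 fluorescence ratio (ex 405, em 460/530 nm) after 2 h at RT. HEK293T UAS-bla cells, 2500/well, were stimulated with 9-cis-RA at 500 or 100 nM final alongside test compound for 18 h at 37 C.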

[11] = target: Retinoic acid receptor RXR-alpha (Homo sapiens) (UniProt P19793); test: as above; details: HEK293T RXRa-UAS-bla, beta-lactamase ratio, antagonist mode
Outline: as §2

[12] = target: Peroxisome proliferator-activated receptor alpha (Homo sapiens) (UniProt Q07869); test: qHTS assay for small molecule agonists of the peroxisome proliferator-activated receptor alpha (PPARalpha) signaling pathway (AID 651778); details: PathHunter PPARalpha complementation, chemiluminescence, 6 h; max response: stronger effect = higher value; note: % of control where 0% means no effect
Outline: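 Chemiluminescence from complemented enzyme reported PPARalpha activation in cells after 6 hr of compound treatment at 37 C. The detection reagent was incubated for 60 min at room temperature, and compounds were scored as agonists.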

[13] = qHTS assay for small molecule agonists of the antioxidant response element (ARE) signaling pathway measured by Nrf2-dependant transcriptional activity - cell viability counter screen (AID 720653; active = well fitted curve in the direction sought with a large enough effect in the repeat runs; an effect the other way counts as inactive or inconclusive; note: % is set by controls: 0 for no effect and ±100 for the full control effect); details: ARE-bla HepG2 viability, CellTiter-Glo ATP luminescence, 16 h; max response: stronger effect = lower value
Outline: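 Cytotoxicity counter screen: intracellular ATP quantified by CellTiter-Glo luminescence in the same ARE-bla HepG2 plates, after 16 h compound exposure and a 2 h beta-lactamase substrate step.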

[14] = qHTS assay for cell viability of HEK293 cells (AID 743288); details: ATP luminescence (CellTiter-Glo), 18 h; max response: stronger effect = lower value; note: % is set by controls: 0 for no effect and ±100 for the full control effect; nearly all actives have a fitted effect of over 50% in size
Outline: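 Environmental chemicals tested in qHTS format against parental HEK293 cells; 18 h treatment, 37 C; read-out ATP luminescence (CellTiter-Glo), 30 min RT development.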

Vitamin D3 receptor (Homo sapiens), sequence (P11473 whole entry, looked up): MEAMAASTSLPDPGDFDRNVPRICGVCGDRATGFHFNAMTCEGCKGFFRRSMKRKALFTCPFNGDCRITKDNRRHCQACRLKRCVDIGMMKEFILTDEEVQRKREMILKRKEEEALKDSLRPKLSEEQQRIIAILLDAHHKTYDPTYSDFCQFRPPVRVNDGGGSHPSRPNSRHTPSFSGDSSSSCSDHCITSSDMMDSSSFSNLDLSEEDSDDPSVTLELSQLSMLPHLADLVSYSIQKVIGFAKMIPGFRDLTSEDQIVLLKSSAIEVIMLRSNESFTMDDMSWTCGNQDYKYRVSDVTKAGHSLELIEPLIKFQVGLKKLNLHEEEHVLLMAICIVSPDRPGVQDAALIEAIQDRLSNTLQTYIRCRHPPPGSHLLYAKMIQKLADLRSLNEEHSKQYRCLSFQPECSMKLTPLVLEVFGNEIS
Retinoic acid receptor RXR-alpha (Homo sapiens), sequence (P19793 whole entry, looked up): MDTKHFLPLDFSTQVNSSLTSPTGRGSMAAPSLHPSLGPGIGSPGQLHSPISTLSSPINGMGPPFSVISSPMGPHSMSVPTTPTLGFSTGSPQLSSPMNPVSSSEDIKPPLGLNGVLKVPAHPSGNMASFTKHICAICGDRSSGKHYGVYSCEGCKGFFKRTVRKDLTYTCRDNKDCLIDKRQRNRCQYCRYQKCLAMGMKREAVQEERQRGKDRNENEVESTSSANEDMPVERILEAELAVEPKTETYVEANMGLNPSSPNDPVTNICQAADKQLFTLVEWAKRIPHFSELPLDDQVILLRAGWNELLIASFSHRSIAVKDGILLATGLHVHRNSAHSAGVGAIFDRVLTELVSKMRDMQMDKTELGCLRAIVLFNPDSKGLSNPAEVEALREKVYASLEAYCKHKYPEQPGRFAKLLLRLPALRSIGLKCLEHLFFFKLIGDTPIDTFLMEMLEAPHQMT
Peroxisome proliferator-activated receptor alpha (Homo sapiens), sequence (Q07869 whole entry, looked up): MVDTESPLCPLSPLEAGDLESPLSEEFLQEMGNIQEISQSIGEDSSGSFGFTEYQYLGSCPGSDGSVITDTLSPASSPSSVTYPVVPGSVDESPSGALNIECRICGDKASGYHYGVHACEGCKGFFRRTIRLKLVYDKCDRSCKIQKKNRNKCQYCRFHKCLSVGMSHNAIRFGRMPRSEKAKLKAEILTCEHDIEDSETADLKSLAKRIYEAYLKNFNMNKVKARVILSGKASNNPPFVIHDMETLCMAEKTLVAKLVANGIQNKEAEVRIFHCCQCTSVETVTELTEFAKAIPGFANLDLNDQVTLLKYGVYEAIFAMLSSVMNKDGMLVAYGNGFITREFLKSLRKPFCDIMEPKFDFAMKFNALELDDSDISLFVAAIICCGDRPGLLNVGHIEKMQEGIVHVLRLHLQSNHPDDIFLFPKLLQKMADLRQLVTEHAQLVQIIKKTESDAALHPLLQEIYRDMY
Peroxisome proliferator-activated receptor delta (Homo sapiens), sequence (Q03181 whole entry, looked up): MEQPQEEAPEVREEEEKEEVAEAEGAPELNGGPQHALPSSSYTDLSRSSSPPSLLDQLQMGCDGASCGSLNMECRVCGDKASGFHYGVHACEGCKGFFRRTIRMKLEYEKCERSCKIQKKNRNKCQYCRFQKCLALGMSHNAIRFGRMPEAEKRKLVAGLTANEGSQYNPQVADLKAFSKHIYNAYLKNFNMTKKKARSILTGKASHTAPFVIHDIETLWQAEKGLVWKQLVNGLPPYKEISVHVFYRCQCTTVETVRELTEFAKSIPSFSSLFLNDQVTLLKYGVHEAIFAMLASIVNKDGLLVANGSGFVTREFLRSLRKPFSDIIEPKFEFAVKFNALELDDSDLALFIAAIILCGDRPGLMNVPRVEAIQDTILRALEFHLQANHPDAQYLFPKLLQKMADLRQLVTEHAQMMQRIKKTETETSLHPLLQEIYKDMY
Cytochrome P450 3A4 (Homo sapiens), sequence (P08684 whole entry, looked up): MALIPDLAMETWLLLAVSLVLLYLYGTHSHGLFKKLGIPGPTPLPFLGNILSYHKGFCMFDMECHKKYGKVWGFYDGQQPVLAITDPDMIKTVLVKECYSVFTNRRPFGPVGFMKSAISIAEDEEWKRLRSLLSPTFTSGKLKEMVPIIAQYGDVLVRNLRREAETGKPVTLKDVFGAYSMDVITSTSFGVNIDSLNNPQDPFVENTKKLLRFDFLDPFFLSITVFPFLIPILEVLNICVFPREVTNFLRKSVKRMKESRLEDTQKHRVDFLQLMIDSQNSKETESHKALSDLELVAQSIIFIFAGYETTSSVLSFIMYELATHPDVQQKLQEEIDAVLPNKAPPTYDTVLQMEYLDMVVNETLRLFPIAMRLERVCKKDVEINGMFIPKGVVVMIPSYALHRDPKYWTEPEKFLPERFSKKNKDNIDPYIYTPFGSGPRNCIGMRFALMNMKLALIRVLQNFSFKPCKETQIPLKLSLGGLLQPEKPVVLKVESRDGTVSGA
Thyroid hormone receptor beta (Homo sapiens), sequence (P10828 whole entry, looked up): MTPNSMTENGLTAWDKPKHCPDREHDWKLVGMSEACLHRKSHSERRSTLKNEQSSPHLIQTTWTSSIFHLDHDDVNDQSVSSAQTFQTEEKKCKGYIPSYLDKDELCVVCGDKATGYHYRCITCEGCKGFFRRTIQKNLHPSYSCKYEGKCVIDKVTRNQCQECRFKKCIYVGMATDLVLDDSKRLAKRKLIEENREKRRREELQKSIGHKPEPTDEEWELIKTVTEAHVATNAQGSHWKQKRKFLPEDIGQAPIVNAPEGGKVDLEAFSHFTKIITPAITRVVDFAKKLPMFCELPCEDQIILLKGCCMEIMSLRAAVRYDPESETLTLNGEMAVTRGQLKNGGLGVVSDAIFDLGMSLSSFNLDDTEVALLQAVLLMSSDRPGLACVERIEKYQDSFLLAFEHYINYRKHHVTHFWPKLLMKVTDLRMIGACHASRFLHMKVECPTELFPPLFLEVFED

C#CC1(O)C=CC2C3CCC4=CC(=O)CCC4C3CCC21CC (stereo unspecified)
active: Potency [1] 6.42 µM | Potency (7G8) 12.6 µM | Potency (DIV17) 9.53 µM | Potency (PC26) 6.75 µM

C[C@]12CCC3C(CCC4=C(Cl)C(=O)CC[C@@]43C)C1CCC2O (stereo partly specified)
inactive: Potency (DIV17) | Potency (PC26)

NS(=O)(=O)C#Cc1ccccc1
inactive: outcome [2]

CCC(=O)OC1(c2ccccc2)CCN(C)CC1C (stereo unspecified)
inactive: Potency [1]

C[C@]12CC[C@H]3[C@@H](CC[C@@]45O[C@@H]4C(=O)C(C#N)C[C@]35C)[C@@H]1CC[C@@H]2O (stereo partly specified)
inactive: Potency [1] | Potency (7G8) | Potency (PC26)

O=C1CC2OCC=C3CN4CCC56c7ccccc7N1C5[C@H]2[C@H]3C[C@H]46 (stereo partly specified) (tested in a mixture with another compound)
inactive: Potency [1]

CCCC(C)C1(CC)C(=O)NC(=S)NC1=O (stereo unspecified)
inactive: Potency [1] | Potency (DIV17) | Potency (PC26) | Potency (TAB109)

CC12CCC3C4CCC(=O)C(O)=C4CCC3C1CCC2OC(=O)CCC1CCCC1 (stereo unspecified)
inactive: Potency [1] | Potency (DIV17) | Potency (PC26) | Potency (TAB109)

COC(=O)C1C(OC(=O)c2ccccc2)CC2CCC1N2C (stereo unspecified)
inactive: Potency [1] | Potency (7G8) | Potency (DIV17) | Potency (PC26) | Potency (TAB109)

C=C1CC2C(CC[C@]3(C)C(=O)CCC23)[C@]2(C)C=CC(=O)C=C12 (stereo partly specified)
inactive: Potency [3] | Potency [4] | outcome [5] | Potency (DIV17) | Potency (PC26) | Potency (TAB109)
active: Potency [1] 11.4 µM

C[C@@H](N)[C@@H](O)c1ccc(O)c(O)c1
inactive: Potency (7G8) | Potency (DIV17) | Potency (PC26) | Potency (TAB109)

O=C1CC2OCC=C3CN4CC[C@]56c7ccccc7N1C5C2[C@H]3C[C@H]46 (stereo partly specified)
inactive: Potency [1] | Potency (DIV17) | Potency (PC26)
active: Potency (7G8) 11.2 µM

C=C1C(=O)O[C@@H]2[C@H]3O[C@]3(C)CCC=C(C)CC[C@@H]12
inactive: outcome [2]

Cc1ccc2c(c1)[C@@H]1CN(C)CC[C@H]1N2
inactive: Potency (7G8) | Potency (DIV17) | Potency (PC26) | Potency (TAB109)

CC(C)=CC1C(C(=O)OCc2coc(Cc3ccccc3)c2)C1(C)C (stereo unspecified)
-14.2%: max response [10]
inactive: outcome [6] | Potency [7] | outcome [8] | Potency [9] | max response [11] 3.05% | Potency [1] | max response [12] -0.283% | max response [13] -23.8% | max response [14] 0.368% | Potency (PC26) | Potency (TAB109)

CC(=O)Oc1ccc2c3c1OC1[C@@H](OC(C)=O)C=C[C@H]4[C@H](C2)N(C)CC[C@]314 (stereo partly specified)
inactive: Potency [1] | Potency (PC26) | Potency (TAB109)

CC(Cc1ccccc1)N(C)C (stereo unspecified)
inactive: Potency [1] | Potency (DIV17) | Potency (PC26) | Potency (TAB109)

C#C[C@]1(O)CC[C@H]2[C@@H]3CCC4=CC(=O)CCC4(C)[C@H]3CCC21C (stereo partly specified)
inactive: Potency [1] | Potency (DIV17) | Potency (PC26) | Potency (TAB109)

C=CC[C@]1(O)CCC2C3CCC4=CCCCC4C3CCC21C (stereo partly specified)
active: Potency [1] 22.8 µM
inactive: Potency (DIV17) | Potency (PC26) | Potency (TAB109)

Nc1nc(O)c(-c2ccccc2)o1
inactive: Potency [1] | Potency (7G8) | Potency (DIV17) | Potency (PC26) | Potency (TAB109)

CC(CO)NC(=O)C1C=C2c3cccc4[nH]cc(c34)CC2N(C)C1 (stereo unspecified)
inactive: Potency [1] | Potency (7G8) | Potency (PC26) | Potency (TAB109)

CC[C@@H](C)[C@H]1O[C@]2(CC[C@H]1C)C[C@@H]1C[C@@H](CC=C(C)[C@@H](O[C@H]3C[C@H](OC)[C@@H](O[C@H]4C[C@H](OC)[C@@H](O)[C@H](C)O4)[C@H](C)O3)[C@@H](C)C=CC=C3CO[C@@H]4[C@H](O)C(C)=C[C@@H](C(=O)O1)[C@]34O)O2
inactive: outcome [2]

CC(=O)[C@H]1CC[C@H]2C3CC[C@H]4C[C@H](O)CC[C@]4(C)C3CC[C@]12C (stereo partly specified)
inactive: Potency [1] | Potency (DIV17) | Potency (PC26) | Potency (TAB109)
